ADAM17 inh: ADAM17 inhibition, QFRET primary screen; 370,000 compounds, 0.83% hits; recombinant ADAM17, EDANS/DABCYL FRET peptide cleavage; inhibition, % at 6.95 µM; P78536;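 active means inhibition above the mean of compounds lying between control limits plus 3 SD, set per campaign, cut at about 8.5% in these data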;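 further: 0% = DMSO-only wells as the low control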
ADAM10 inh: inhibitors of human ADAM10. O14672. recombinant ADAM10, EDANS/DABCYL FRET peptide cleavage, 3 h. inhibition, % at 7 µM. 370,000 compounds, 0.62% hits. AID 720582;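 active means inhibition above a per-campaign cutoff equal to the mean of compounds falling between control-based bounds plus 3 SD, cut at about 20% in these data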;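 further: 0% = DMSO wells while the 100% control is not disclosed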
KLK7 zymogen act: proKLK7 (human) activation, primary screen. activation, % at 7 µM. purified proKLK7, EDANS-DABCYL substrate fluorescence; 100% is mature enzyme control, 0% vehicle. AID 652039. 370,000 compounds, 0.9% hits. P49862;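 active means activation above the mean of all tested compounds plus 3 SD, computed per campaign excluding outliers beyond control limits, cut at about 13% in these data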
HGIII-sPLA2 inh: Blocks human group III sPLA2 activity; Q9NZ20; QFRET BODIPY PC-A2 liposome hydrolysis, fluorescence; inhibition, % at 12.2 µM; 370,000 compounds, 0.56% hits;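 active means inhibition above mean plus 3 SD of compounds lying within the high and low control bounds, cut at about 19% in these data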;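 further: 0% = median of test compound wells and 100% = no enzyme DMSO wells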
NRP1-CendR mod: alters CendR peptide binding to human NRP-1 | O14786 | FAM-RPARPAR peptide binding to NRP-1, fluorescence polarization | inhibition, % at 25 µM | 360,000 compounds, 0.85% hits | AID 602438;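 active means inhibition or corrected inhibition above about 18%, plus a signal ratio from 0.5 to 1.5, limit read from the data, passing the limit was not always enough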
Target sequence (O14786 whole entry, looked up): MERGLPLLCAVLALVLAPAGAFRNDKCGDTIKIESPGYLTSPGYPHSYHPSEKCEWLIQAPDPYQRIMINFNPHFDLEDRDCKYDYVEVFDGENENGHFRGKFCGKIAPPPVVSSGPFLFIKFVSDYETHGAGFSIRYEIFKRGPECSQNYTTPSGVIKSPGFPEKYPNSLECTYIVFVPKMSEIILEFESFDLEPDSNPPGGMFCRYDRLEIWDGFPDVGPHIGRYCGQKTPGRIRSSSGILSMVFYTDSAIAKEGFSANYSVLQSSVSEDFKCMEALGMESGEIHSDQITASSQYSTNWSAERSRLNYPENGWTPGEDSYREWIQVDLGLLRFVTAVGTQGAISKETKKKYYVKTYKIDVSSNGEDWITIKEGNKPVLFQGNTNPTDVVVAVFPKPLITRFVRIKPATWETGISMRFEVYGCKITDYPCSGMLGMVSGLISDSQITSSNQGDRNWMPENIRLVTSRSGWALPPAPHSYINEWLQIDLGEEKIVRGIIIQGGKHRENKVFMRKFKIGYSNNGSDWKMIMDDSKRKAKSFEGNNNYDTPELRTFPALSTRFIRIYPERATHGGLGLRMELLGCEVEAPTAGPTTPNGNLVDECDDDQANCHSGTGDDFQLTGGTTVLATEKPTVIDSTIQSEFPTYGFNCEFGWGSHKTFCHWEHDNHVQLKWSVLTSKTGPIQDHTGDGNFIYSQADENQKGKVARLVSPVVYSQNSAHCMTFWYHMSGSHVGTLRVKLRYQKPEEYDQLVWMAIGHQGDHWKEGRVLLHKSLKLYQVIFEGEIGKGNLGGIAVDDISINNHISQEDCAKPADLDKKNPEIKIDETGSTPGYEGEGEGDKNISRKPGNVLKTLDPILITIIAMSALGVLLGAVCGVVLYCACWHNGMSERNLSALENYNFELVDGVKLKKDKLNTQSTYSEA
Numbers without * were called inactive; x = no result given. The list is not random: actives were taken first. Their share in the collection is about 3.4%.

SMILES	ADAM17 inh	ADAM10 inh	KLK7 zymogen act	HGIII-sPLA2 inh	NRP1-CendR mod
COc1ccc(/C=C/S(=O)(=O)NCc2ccccc2)c(CNC(=O)OC(C)(C)C)c1	4	7	0	0	x
O=C(CCC(=O)N(CC(=O)NC1CCCCC1)Cc1ccccc1)Nc1ccccn1	0	4	0	-1	-1
O=C(CSc1nc2ccccc2s1)Nn1cnnc1	-3	4	0	1	-10
C#CCN1CC(N(C)CCOC(=O)c2ccc(C(C)(C)C)cc2)CS1(=O)=O (stereo unspecified)	-5	2	0	-5	x
CN1CCN(c2nc(-c3ccccc3)c3cc(Cl)ccc3n2)CC1	-44	-132	-1	4	12
CCOC(=O)c1ccc(NC(=O)c2ccccc2)cc1	-2	0	0	7	23*
O=C(OCC#CCSc1nnc(-c2cccs2)o1)c1ccc(F)cc1	3	6	x	-13	x
C[C@H]1[C@@H](OC(=O)NCc2ccc(Cl)cc2)CC[C@@]23CCCN2C(=O)CCC[C@@H]13	-7	-7	x	7	x
COc1cc2nc(-c3cccs3)oc(=O)c2cc1OC	-3	5	1	4	27*
O=C(CN1CCN(Cc2ccccc2)CC1)N/N=C\c1c2ccccc2cc2ccccc12	2	1	0	-14	x
Cc1ccc(S(=O)(=O)NC(CN2CCOCC2)=NCCNS(=O)(=O)c2ccccc2)cc1	-6	-1	-1	-1	36*
Cc1ccccc1CC(=O)Nc1ccc2c(c1)c(=O)n(C)n2-c1cccs1	-9	-26	1	9	27*
OCC1OC(c2ccc(OCc3ccccc3)cc2OCc2ccccc2)C(O)C1O (stereo unspecified)	3	9	-1	-20	7
CC1CC(=O)Nc2ccc([N+](=O)[O-])cc2N1C (stereo unspecified)	-2	-45	0	7	-1
CCOC(=O)c1c(C)oc2ccc(NS(=O)(=O)c3ccc4c5c(cccc35)C(=O)N4)cc12	-5	-11	3	-56	6
CCOC(=O)C(NC(C)=O)C(=O)Nc1ccc(C(C)C)cc1 (stereo unspecified)	-2	-10	0	-3	26*
COC(C[C@@H]1O[C@H]1C(=O)COCc1ccccc1)OC	-2	-4	0	4	28*
Cc1ccc(NC(=O)CCC(=O)N2CCN(S(=O)(=O)c3ccc(C)cc3)CC2)cc1	-1	0	0	-7	45*
Cc1n[nH]c(=O)n1-c1ccc(C(C)(C)C)cc1	-5	-8	0	3	21*
CCCCC(=O)NC(c1ccc(OC)cc1)c1ccc2cccnc2c1O (stereo unspecified)	8	13	0	10	-2
COC(=O)C1CC2(C(=O)OC)CC(C(=O)OC)(CC(C(=O)OC)C2=O)C1=O (stereo unspecified)	-3	0	0	-2	26*
CN(C)CC(c1ccc(O)cc1)C1(O)CCCCC1 (stereo unspecified)	1	-7	0	-1	x
COc1cccc(C(=O)n2ccc3ccc(-c4ccc5ccn(Cc6ccc(C#N)cc6)c5c4)cc32)c1	-7	-20	-2	1	x
COc1cccc(-c2cc(C(C)=O)c3n(c2=O)CCC3)c1OC	0	6	0	-2	x
CCC(C)(NC=O)C(=O)Nc1c(C)cccc1C (stereo unspecified)	-4	-4	0	4	26*
SMILES	ADAM17 inh	ADAM10 inh	KLK7 zymogen act	HGIII-sPLA2 inh	NRP1-CendR mod
COc1cc(NCCCNC(C)C)c2nccc(C)c2c1	-7	-16	1	2	26*
CCOC(=O)c1cnc(-c2ccccc2)nc1Oc1ccc(OC)cc1	0	-3	1	-5	26*
CCCNC(=O)CS(=O)(=O)Cc1nc(-c2cccc(OC)c2)oc1C	-2	-5	1	-4	-12
O=C(O)c1cccc(N2C(=O)c3cccc4cccc(c34)C2=O)c1	-12	-15	1	2	-5
CN(C(=O)COC(=O)c1cnc(Cl)c(Cl)c1)C1CCCCC1	-4	-6	0	9	24*
CC(C)N1CCc2c(-c3nc4ccccc4s3)csc2C1	-3	-10	x	0	x

Source: PubChem BioAssay
